# HTT ATP protect: cytoprotection in Huntington HTT-Q103 PC12 cell model | PC12 HTT-Q103 induced, cytoprotection, ATP luminescence, 40 h | Potency, µM (titrated, usually from 56.4 µM), without a hit: cytoprotection (ATP increase), usual class: activators | 0.14% of 230,000 active | AID 1471; active = well fitted curve in the direction sought with a large enough effect; inconclusive = small, poorly fitted or top-dose-only effect, or another doubt; inactive = no such curve, though single readings can be large; an effect the other way counts as inactive or inconclusive; note: potency is the fitted concentration of half-maximal effect; % of control where 0% means no effect; nearly all actives have a fitted effect of over 45% in size
#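 ATP quantification (ATPlite) reports survival of PC12 cells in which tebufenozide, 100 nM final, switches on Htt exon 1 with 103 glutamines linked to GFP; compounds are titrated.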
# HPGD inh: blocks human HPGD enzyme activity; P15428; purified HPGD, NADH fluorescence kinetic, PGE2 substrate; Potency, µM, inactives show top-dose activity change, negative = inhibition, actives largely listed as inhibitors; 4.3% of 150,000 active; AID 894; note: potency is the fitted concentration of half-maximal effect; % is set by controls: 0 for no effect and ±100 for the full control effect
# Target sequence (P15428 whole entry, looked up): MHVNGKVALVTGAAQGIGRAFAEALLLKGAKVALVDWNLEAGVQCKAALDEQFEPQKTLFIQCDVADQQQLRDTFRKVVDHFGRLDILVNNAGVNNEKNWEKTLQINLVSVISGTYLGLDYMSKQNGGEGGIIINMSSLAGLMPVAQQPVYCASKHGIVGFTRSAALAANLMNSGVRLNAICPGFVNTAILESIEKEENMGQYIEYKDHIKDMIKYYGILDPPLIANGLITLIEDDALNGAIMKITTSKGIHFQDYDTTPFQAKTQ
#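 NADH formation kinetics: reaction with 30 uM PGE2 and 1 mM NAD+ (final), 20 nM enzyme, Tris-HCl pH 8 with Tween 20, after 15 min compound preincubation at room temperature. Fluorescence change, last versus first of five reads.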
# JMJD2E inh: blocks human JMJD2E demethylase activity | JMJD2E catalytic domain, FDH-coupled NADH fluorescence (FDH is formaldehyde dehydrogenase) | B2RXH2 | 1.6% of 230,000 active | Potency, µM (top dose mostly 57.1 µM), without a hit: at the top dose activity change, negative = inhibition, usual class: inhibitors;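 note: potency is the fitted concentration of half-maximal effect; 0% = wells with enzyme and -100% = buffer wells without enzyme; nearly all actives have a fitted effect of over 50% in size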
# CBFb-RUNX1 inh: blocks binding between human CBF-beta and RUNX1; AlphaScreen CBFb-His/RUNX1-biotin binding, biochemical; Potency, µM (series often up to 59.8 µM), inactives show at the highest dose activity, negative = inhibition, most hits filed as inhibitors; 230,000 tested, under 10 active; active = well fitted curve in the direction sought with a large enough effect; inconclusive = small, poorly fitted or top-dose-only effect, or another doubt; inactive = no such curve, though single readings can be large; an effect the other way counts as inactive or inconclusive; note: % of control where 0% means no effect
#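 CBFb-His/RUNX1-biotin, 30 nM each, preincubated 20 min RT; compound 15 min RT; Ni + streptavidin beads 50 ng each, 90 min RT; AlphaScreen read.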
# ALDH1A1 block: ALDH1A1 (human) enzyme inhibition. Potency, µM (top dose mostly 75.3 µM), for the others: at the top dose activity, negative = inhibition, most hits filed as inhibitors. 7.3% of 220,000 active. P00352. Purified ALDH1A1, NADH fluorescence, propionaldehyde substrate. AID 1030;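 note: potency is the fitted concentration of half-maximal effect; plate controls were no enzyme wells and a reference inhibitor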
# Target sequence (P00352 whole entry, looked up): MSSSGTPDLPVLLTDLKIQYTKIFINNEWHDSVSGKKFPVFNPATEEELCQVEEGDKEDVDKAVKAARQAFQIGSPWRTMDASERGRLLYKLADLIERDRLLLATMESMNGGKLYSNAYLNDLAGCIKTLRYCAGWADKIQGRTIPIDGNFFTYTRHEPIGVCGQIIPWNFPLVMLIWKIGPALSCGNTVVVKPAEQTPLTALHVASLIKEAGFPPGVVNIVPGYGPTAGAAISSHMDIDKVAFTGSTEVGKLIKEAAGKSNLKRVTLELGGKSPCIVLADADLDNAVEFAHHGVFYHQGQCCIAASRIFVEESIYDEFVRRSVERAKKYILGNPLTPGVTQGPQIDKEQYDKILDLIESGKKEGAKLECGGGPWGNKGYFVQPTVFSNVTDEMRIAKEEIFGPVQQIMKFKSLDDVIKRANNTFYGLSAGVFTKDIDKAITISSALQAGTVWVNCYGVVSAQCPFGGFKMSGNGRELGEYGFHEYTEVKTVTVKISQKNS
# HttQ103 aggreg: mutant huntingtin aggregation inhibition | Potency, µM (highest dose often 46.1 µM), for inactives: at the highest dose activity change, negative = inhibition, most hits filed as inhibitors | AID 1688 | PC12 HttQ103-GFP aggregates, Acumen cytometry, 40 h | 1.1% of 220,000 active; active = well fitted curve in the direction sought with a large enough effect; inconclusive = small, poorly fitted or top-dose-only effect, or another doubt; inactive = no such curve, though single readings can be large; an effect the other way counts as inactive or inconclusive; note: potency is the fitted concentration of half-maximal effect; % is set by controls: 0 for no effect and ±100 for the full control effect; nearly all actives have a fitted effect of over 60% in size
#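 Huntingtin Q103 exon 1–GFP aggregates in induced PC12 cells (100 nM tebufenozide) were quantified by cytometry from lysates, with compounds dosed in titration.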
# * = called active by the depositor; u = inconclusive; x = no result shown; [ ] = another dose, or the depositor's remark. The list is not random: actives were taken first. Their share in the collection is about 9.8%. Unless noted, calls come from the whole dose curve; as a rule, active = well fitted inhibition curve with a large enough effect (not every such curve was filed as active); inconclusive = small, poorly fitted or top-dose-only effect, or another doubt; inactive = no such curve, though single readings can be large or run the other way.
SMILES,HTT ATP protect,HPGD inh,JMJD2E inh,CBFb-RUNX1 inh,ALDH1A1 block,HttQ103 aggreg
O=C(CCc1ccccc1)NCCSCc1c(F)cccc1Cl,-8%[10 µM],5µM*,5%,11%,-5%,8%
O=C(N=NC(=O)c1ccc2c(O)n(CC3CCCO3)c(O)c2c1)c1cccnc1 (stereo unspecified),9%[10 µM],x,7%,13%,u,13%[9.22 µM]
COc1ccc(-c2csc3nc(-c4cccnc4)nc(Cl)c23)cc1OC,-8%[10 µM],u,-2%,-2%,u,11%
COC(=O)c1ccccc1NC(=O)c1ccc(-c2ccc(Br)cc2)o1,-56%,u,3.5µM*,-3%,u,14%
Nc1nc(-c2ccc3ccccc3c2)cc(-c2cc(-c3ccc4ccccc4c3)nc(N)n2)n1,-7%[10 µM],-3%,x,x,7%[13.5 µM],x
O=c1c2ccccc2nc(CSc2ncnc3nc[nH]c23)n1-c1cccc(C(F)(F)F)c1,12%,-19%,7%,-1%,0%,20%
CC1CCCN(c2ccc(C(=O)Nc3nnc(C4CC4)s3)cc2[N+](=O)[O-])C1 (stereo unspecified),14%[10 µM],-2%,7%,-17%,2.8µM*,-1%
CCOc1ccc2nc(NC(=O)C3=NN(c4ccccc4)C(=O)CC3)sc2c1,-91%,x,-11%,-22%,-5%,11%
Cc1ccc(N=Cc2ccc(N(C)C)cc2)cc1C,-32%,x,-7%,6%,0.56µM*,-6%
CN(C)C(=O)c1ccc(-c2cncnc2Nc2ccc(F)cc2)cc1,-24%,x,x,x,11µM*,x
CN(C)S(=O)(=O)c1cccc(C(=O)C2=C3SC=C(c4ccccc4)N3CC2)c1,-19%[10 µM],-25%,-4%,-13%,2µM*,10%
O=C(NC1(C(F)(F)F)OCCO1)c1ccc(F)cc1,-9%,x,8%,0%,13%,10%
N#Cc1c(-c2ccco2)nc(SCC(=O)Nc2cccc(Cl)c2)[nH]c1=O,-24%,18µM*,-13%,-7%,u,-8%
CCCn1c(-c2ccc(F)cc2)nc2c(NC(C)CCCN(CC)CC)nc(C)nc21 (stereo unspecified),-33%,u,u,14%,u,x
Cc1ccc(NCc2nnc(SCC(=O)Nc3ccccc3)n2CC2CCCO2)c(C)c1 (stereo unspecified),-1%[10 µM],-8%,4%,-6%,7.9µM*,-6%
NS(=O)(=O)c1ccc(NC(=O)COc2ncnc3c2cnn3-c2ccccc2)cc1,1%[10 µM],x,-7%,1%,3%,-9%
COc1ccc(S(=O)(=O)N(CC(=O)NC2CC2)C2CCCCC2)cc1Cl,1%,-6%,5%,-9%,8.9µM*,18%
CCOc1ccc2ccccc2c1/C=N\NC(=O)OC,26%[10 µM],-9%,u,4%,u,2%
Cc1cccc(NC2=C/C(=N/S(=O)(=O)c3cccs3)c3ccccc3C2=O)c1,x,-13%,3%,18%,-1%,14%
CS(=O)(=O)N(CC(=O)NCCSCc1c(F)cccc1Cl)c1ccc2c(c1)OCO2,1%[10 µM],-13%,-6%,2%,2.5µM*,-24%
CCCCN(C)C(=O)CCC(=O)NNc1nc2ccccc2c2nc(C)nn12,-3%[10 µM],-4%,4%,0%,12%,-9%
CC(NC(=O)COc1ccc(N(C)S(=O)(=O)c2ccccc2)cc1)c1ccccc1 (stereo unspecified),-31%,x,-13%,-10%,u,-10%
COc1ccc(N2CCN(CC(O)c3c[nH]c4ccc(OC)cc34)CC2C)cc1 (stereo unspecified),-67%,-7%,u,2%,-3%,13µM*
O=C(NC1CCCCC1)c1ccccc1NC(=S)NC(=O)C1CCC1,x,-10%,3%,1%,1%,3%
C/C(=N\Nc1nc2c(s1)CCCC2)c1ccc(Cl)cc1,-15%,-14%,-23%,-16%,28µM*,-4%
SMILES,HTT ATP protect,HPGD inh,JMJD2E inh,CBFb-RUNX1 inh,ALDH1A1 block,HttQ103 aggreg
COc1ccc(C(=O)CSc2nnc(-c3ccccn3)n2Cc2ccco2)cc1,-12%[0.074 µM],x,-1%,u,22µM*,32%
O=C(CCCN1C(=O)c2cccc3cccc(c23)C1=O)N1CCN(c2ccccc2O)CC1,11%[10 µM],u,u,-13%,u,1%
COc1ccc2cc(C(=O)c3ccccc3)c(=O)oc2c1,-23%,-12%,u,2%,14µM*,5%
O=S(=O)(O)c1cc(N=[N+]([O-])c2cc(S(=O)(=O)O)c3ccccc3c2)cc2ccccc12,10%[10 µM],-19%,x,x,u,x
NC(=O)C1CCN(C2CC(=O)N(c3ccc(F)c(Cl)c3)C2=O)CC1 (stereo unspecified),-10%,-11%,4%,-1%,25µM*,7%
CCc1cc(C(=O)Cc2cnn(-c3ccccc3)c2)c(O)cc1O,6%,u,u,-7%,u,9%[9.22 µM]
Cc1ccc(S(=O)(=O)n2nc(-c3ccco3)nc2SCc2ccccc2)cc1,-14%[10 µM],25µM*,-4%,16%,22µM*,-2%
O=C(COc1ccc(-c2ccccc2)cc1)N1CCCC1,31%[10 µM],x,-3%,-4%,13µM*,24%[9.22 µM]
Cc1ccc(CN2CCN(/N=C/c3ccc(Cl)c([N+](=O)[O-])c3)CC2)cc1,-11%,x,6%,u,-5%,-10%
Cc1nc(-c2ccccc2)sc1C(=O)NN,5%[10 µM],x,-22%,-8%,4.5µM*,-27%
O=C(NC(=S)Nc1ccc(C(=O)N2CCOCC2)cc1)c1ccc([N+](=O)[O-])cc1,-16%,0.71µM*,-2%,-3%,10µM*,17%
O=C(C1=C(O)C(=O)N(Cc2cccnc2)C1c1ccccn1)c1cccs1 (stereo unspecified),13%[10 µM],x,10%,3%,1%,10%
COc1ccc2c(c1)Cc1sc(NC(=O)c3ccccc3)nc1-2,-29%,u,u,3%,u,-14%
N#Cc1ccc(CN2CCCC3(CCN(C(=O)c4csnn4)CC3)C2)cc1,21%,-10%,x,x,-1%,x
O=C(CSc1ccc(-c2cccnc2)nn1)N1CCCCCC1,-38%,x,-5%,4%,-11%,-21%
CCN(c1ccccc1)S(=O)(=O)c1ccc(Cl)c(NC(=O)COC(=O)c2cc(O)c3ccccc3c2O)c1,7%[10 µM],x,8.9µM*,-27%,x,-29%[9.22 µM]
CCOC(=O)N1CCN(C(=O)c2cc3c(s2)-c2ccc(Cl)cc2S(=O)(=O)C3)CC1,-3%,x,8%,8%,-3%,-21%
COc1ccc(N=c2cc(-c3ccc(OC)cc3)oc3ccccc23)cc1,-1%[10 µM],-16%,u,u,6%,-24%
O=C(O)c1ccc(CN2C(=O)CSC2=S)cc1,u,-21%,-8%,-11%,13µM*,u
CCOC(=O)c1c(CC(C)C)csc1NC=O,7%,-19%,6%,-10%,u,2%
CCOC(=O)c1c(N)sc(=S)c2c1CCC2,-6%,u,u,u,32µM*,-8%
COc1ccc(CNC(=O)C/C(C)=N/NC(=O)C23CC4CC(CC(C4)C2)C3)cc1,11%[10 µM],x,11%,6%,14µM*,6%[9.22 µM]
Cc1ccc(S(=O)(=O)c2nc(-c3ccccc3)oc2NCc2cccnc2)cc1,-11%,-19%,-20%,7%,28µM*,-14%
Cc1nc2ccccc2cc1C(=O)N/N=C/c1ccccc1[N+](=O)[O-],8%[10 µM],-15%,4%,-7%,1%,9%
